Our source for the Potency and activation values is PubChem BioAssay (Tox21).

Several values for one entry are separate records, joined by “and”; a condition that tells them apart may be missing. Identical values can stand only once. Unmarked numbers belong to inactive results. Records with an inconclusive call do not appear. Where a call stands in place of a potency, no number is given. Activity calls are given as the source filed them. The call rests on the fitted dose curve.

The first experiment can be described thus: G protein-coupled receptor (GPCR) small molecule agonists, calcium flux assay: HEK293 wild type cell line counter screen (AID 1920065). The settings on record: HEK293 WT calcium flux, fluorescence, agonist mode; series mostly up to 57.6 µM. A digest of the protocol:
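Calcium flux counter screen: compound added in agonist mode at 15 concentrations in triplicate to dye-loaded parental HEK293 cells. Fluorescence (480/540) read kinetically for 3 min; ATP served as positive control.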
Background: Calcium assays in cells follow changes in intracellular calcium, usually with a dye or a luminescent sensor.
Take `Cc1ccc(N)cc1O`: the Potency result was “inactive”.
The same measure, in the same setting: the result for `CCCCCCOC(=O)c1ccc(O)cc1` reads “inactive”; that for `CC(=O)[C@]1(O)Cc2c(O)c3c(c(O)c2[C@@H](O[C@H]2C[C@H](N)[C@H](O)[C@H](C)O2)C1)C(=O)c1ccccc1C3=O`, “inactive”.
As for `CCN(CC)CCCC(C)Nc1ccnc2cc(Cl)ccc12` (centres undefined), the activation is 0.411% [at 5.23 µM] and -0.526% [at 11.8 µM].
Consider `CCCCCCC(C)OC(=O)COc1nc(F)c(Cl)c(N)c1Cl` (centres undefined), for which the Potency entry is “inactive”.
On the same count and under the same terms, the result for `CCC(CN)=C(c1ccccc1)c1ccccc1` reads “inactive”; that for `CCOC(=O)c1ccccc1OC`, “inactive”.
As for `CC1(O)CSC(C)(O)CS1` (centres undefined), the Potency entry was “inactive”.
In the case of `OCCN1CCN(CCCN2c3ccccc3Sc3ccc(Cl)cc32)CC1`, the Potency entry was “inactive”.
Regarding `Nc1cccnc1N`, the Potency result was “inactive”.
For `O=C(O)[C@@H]1CSCN1`, the Potency result is “inactive”.
In the case of `O=[N+]([O-])c1ccc(O)cc1`, the Potency entry was “inactive”.
The same measure, in the same setting: the result for `Cc1ccc(N/N=c2\c(=O)cc/c(=N\Nc3ccc(S(=O)(=O)O)cc3)c2=O)c(C)c1` reads “inactive”; that for `CC(C)(C)c1ccc(C(=O)O)cc1`, “inactive”.
`CCOC(=O)COc1ccc2c(C)c(CCN(CC)CC)c(=O)oc2c1Cl`: the Potency result is “inactive”.
For the compound `O=[N+]([O-])c1ccc(O/N=C/c2cc(Br)c(O)c(Br)c2)c([N+](=O)[O-])c1`, the Potency entry is “inactive”.
On to `NC(N)=NN=C(/C=C/c1ccc([N+](=O)[O-])o1)/C=C/c1ccc([N+](=O)[O-])o1`, for which the Potency result is “inactive”.
With `CC(C)c1ccc2ncccc2c1`, the Potency result is “inactive”.
The same measure, in the same setting: the value for `CCOC(=O)COc1ccc2c(c1)CC(NCC(O)c1cccc(Cl)c1)CC2` (centres undefined) was “inactive”.
The same measure, in the same setting: the value for `CCc1ccc(O)c(C(C)(C)C)c1` was “inactive”.
On to `C=C1C(=C/C=C2\CCC[C@]3(C)[C@@H]([C@H](C)/C=C/[C@@H](O)C4CC4)CC[C@@H]23)C[C@@H](O)C[C@@H]1O`, for which the Potency result is “inactive”.
The same measure, in the same setting: the result for `CC(=O)O[C@@]12CO[C@@H]1C[C@H](O)[C@@]1(C)C(=O)[C@H](O)C3=C(C)[C@@H](OC(=O)[C@H](O)[C@@H](NC(=O)OC(C)(C)C)c4ccccc4)C[C@@](O)([C@@H](OC(=O)c4ccccc4)[C@H]21)C3(C)C` reads “inactive”.
Same read-out and setting: the value for `C[C@@H](c1ncncc1F)C(O)(Cn1cncn1)c1ccc(F)cc1F` (some centres undefined) was “inactive”.
On the same count and under the same terms, the result for `O=C(O)Cn1cnnn1` reads “inactive”; that for `NC(N)=N/N=C/c1c(Cl)cccc1Cl`, “inactive”; that for `O=C(CC(=O)C(F)(F)F)c1ccccc1`, “inactive”.
On to `CN1C[C@H]2c3ccccc3Oc3ccc(Cl)cc3[C@@H]2C1`, for which the Potency result was “inactive”.
Consider `CN1CCCN(C(c2ccccc2)c2ccc(Cl)cc2)CC1` (centres undefined), for which the Potency entry was “inactive”.
On the same count and under the same terms, the value for `NCCc1cnc[nH]1` was “inactive”.
The same measure, in the same setting: the result for `CO[C@@]12[C@H](COC(N)=O)C3=C(C(=O)C(C)=C(N)C3=O)N1C[C@@H]1N[C@@H]12` reads “inactive”.
Same read-out and setting: the result for `Oc1ccc(-c2ccccc2)c(Cl)c1` reads “inactive”; that for `CCN(CC)CCOC(=O)C1(C2CCCCC2)CCCCC1`, “inactive”.
Take `CCOc1cccc(-n2cc(C(=O)N3CCN(c4cc(C(=O)O)c5ccccc5c4)CC3)nc2-c2ccc(C)cc2)c1`: the Potency result was “inactive”.
Consider `OC(CCN1CCCCC1)(c1ccccc1)C1CC2C=CC1C2` (centres undefined), for which the Potency result was “inactive”.
Still for that read-out and setting: the value for `CC(C)C=O` was “inactive”.

A further experiment is described as follows: p53 small molecule agonists, cell-based qHTS assay with human liver microsomes (AID 1963577).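 Further: p53 response element beta-lactamase reporter cells with liver microsomes plus NADPH.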 The settings on record: HCT-116 p53RE-bla with human liver microsomes, ratio, 16 h; series mostly up to 66 µM. A digest of the protocol: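 Metabolically competent format: test substances, human liver microsomes and NADPH (both 0.5 mg/mL final) incubated with p53RE-bla cells 16 h at 37 C. Beta-lactamase reporter signal then quantified by fluorescence.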
Background: qHTS replaces the single test concentration by a dilution series.
Turning to `CCCCCCOC(=O)c1ccc(O)cc1`, the Potency result is “inactive”.
On to `CCCCCCOc1ccccc1C(N)=O`, for which the Potency result was “inactive”.
The same measure, in the same setting: the result for `CCC(CN)=C(c1ccccc1)c1ccccc1` reads “inactive”.
Still for that read-out and setting: the value for `CC1(O)CSC(C)(O)CS1` (centres undefined) was “inactive”; that for `CC(=O)NCCCS(=O)(=O)O` was “inactive”.
Take `Nc1cccnc1N`: the Potency result is “inactive”.
Same read-out and setting: the result for `O=[N+]([O-])c1ccc(O)cc1` reads “inactive”; that for `Cc1ccc(N/N=c2\c(=O)cc/c(=N\Nc3ccc(S(=O)(=O)O)cc3)c2=O)c(C)c1`, “inactive”; that for `CC(C)(C)c1ccc(C(=O)O)cc1`, “inactive”.
For the compound `C[C@@H](c1ncncc1F)C(O)(Cn1cncn1)c1ccc(F)cc1F` (some centres undefined), the Potency entry is “inactive”.
On to `NC(N)=N/N=C/c1c(Cl)cccc1Cl`, for which the Potency entry was “inactive”.
The same measure, in the same setting: the result for `O=C(CC(=O)C(F)(F)F)c1ccccc1` reads “inactive”; that for `CN1CCCN(C(c2ccccc2)c2ccc(Cl)cc2)CC1` (centres undefined), “inactive”; that for `NCCc1cnc[nH]1`, “inactive”.
As to `Oc1ccc(-c2ccccc2)c(Cl)c1`, the Potency entry is “inactive”.
As to `CCOc1cccc(-n2cc(C(=O)N3CCN(c4cc(C(=O)O)c5ccccc5c4)CC3)nc2-c2ccc(C)cc2)c1`, the Potency entry is “inactive”.
On the same count and under the same terms, the result for `OC(CCN1CCCCC1)(c1ccccc1)C1CC2C=CC1C2` (centres undefined) reads “inactive”.
Consider `CC(C)C=O`, for which the Potency result was “inactive”.

Another experiment is described as follows: p53 small molecule agonists, cell-based qHTS assay with rat liver microsomes (AID 1963578). Further: potency means the concentration at half of the fitted maximal effect. The settings on record: HCT-116 p53RE-bla, beta-lactamase ratio, 16 h; series mostly up to 66 µM. A digest of the protocol:
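Each plate received p53RE-bla cells, then compound, then rat liver microsomes and NADPH (both 0.5 mg/mL final). Plates were held 16 h at 37 C, and beta-lactamase activity was detected with LiveBLAzer over 2 h.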
Regarding `CCCCCCOC(=O)c1ccc(O)cc1`, the Potency result was “inactive”.
The same measure, in the same setting: the result for `CCCCCCC(C)OC(=O)COc1nc(F)c(Cl)c(N)c1Cl` (centres undefined) reads “inactive”.
The same measure, in the same setting: the result for `CCCCCCOc1ccccc1C(N)=O` reads “inactive”.
Still for that read-out and setting: the result for `CC1(O)CSC(C)(O)CS1` (centres undefined) reads “inactive”; that for `CC(=O)NCCCS(=O)(=O)O`, “inactive”.
Consider `OCCN1CCN(CCCN2c3ccccc3Sc3ccc(Cl)cc32)CC1`, for which the Potency result was “inactive”.
`Nc1cccnc1N`: the Potency entry was “inactive”.
The same measure, in the same setting: the result for `O=[N+]([O-])c1ccc(O)cc1` reads “inactive”; that for `Cc1ccc(N/N=c2\c(=O)cc/c(=N\Nc3ccc(S(=O)(=O)O)cc3)c2=O)c(C)c1`, “inactive”.
As to `CC(C)(C)c1ccc(C(=O)O)cc1`, the Potency entry was “inactive”.
The same measure, in the same setting: the value for `CCOC(=O)COc1ccc2c(C)c(CCN(CC)CC)c(=O)oc2c1Cl` was “inactive”; that for `O=[N+]([O-])c1ccc(O/N=C/c2cc(Br)c(O)c(Br)c2)c([N+](=O)[O-])c1` was “inactive”.
On to `CCc1ccc(O)c(C(C)(C)C)c1`, for which the Potency result was “inactive”.
For `C[C@@H](c1ncncc1F)C(O)(Cn1cncn1)c1ccc(F)cc1F` (some centres undefined), the Potency result was “inactive”.
As for `O=C(O)Cn1cnnn1`, the Potency entry was “inactive”.
The same measure, in the same setting: the value for `CN1C[C@H]2c3ccccc3Oc3ccc(Cl)cc3[C@@H]2C1` was “inactive”.
On the same count and under the same terms, the result for `CN1CCCN(C(c2ccccc2)c2ccc(Cl)cc2)CC1` (centres undefined) reads “inactive”.
In the case of `NCCc1cnc[nH]1`, the Potency result is “inactive”.
Take `CO[C@@]12[C@H](COC(N)=O)C3=C(C(=O)C(C)=C(N)C3=O)N1C[C@@H]1N[C@@H]12`: the Potency was 4.46 µM (active).
For the compound `OC(CCN1CCCCC1)(c1ccccc1)C1CC2C=CC1C2` (centres undefined), the Potency result was “inactive”.
Consider `CC(C)C=O`, for which the Potency entry was “inactive”.
